PubChem BioAssay (EPA / NIEHS)
Results filed as inconclusive are left out. Activity calls are given as the source filed them. The calls were made as follows: active = hit-call score of the fitted dose curve at least 0.9, where 1 is the maximum; inconclusive = response in the unintended direction; inactive = score below 0.9.

Molecular target: Luciferin 4-monooxygenase (Photinus pyralis) (UniProt P08659)
Test: CCTE_Simmons_QuantiLum_inhib_2: CCTE's Firefly Luciferase Inhibition Assay, Simmons Lab (AID 2283767);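 as to AC50: potency for inhibitors that lower luciferase luminescence relative to DMSO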
Procedure, shortened: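 Counter-screen for nonspecific enzyme inhibition: purified firefly luciferase incubated 30 min at 37C with chemicals up to 87.5 uM final, then luminescence measured after luciferin/dATP injection; activity fitted against DMSO baseline.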

Chain of Luciferin 4-monooxygenase (Photinus pyralis) (P08659 whole entry, looked up): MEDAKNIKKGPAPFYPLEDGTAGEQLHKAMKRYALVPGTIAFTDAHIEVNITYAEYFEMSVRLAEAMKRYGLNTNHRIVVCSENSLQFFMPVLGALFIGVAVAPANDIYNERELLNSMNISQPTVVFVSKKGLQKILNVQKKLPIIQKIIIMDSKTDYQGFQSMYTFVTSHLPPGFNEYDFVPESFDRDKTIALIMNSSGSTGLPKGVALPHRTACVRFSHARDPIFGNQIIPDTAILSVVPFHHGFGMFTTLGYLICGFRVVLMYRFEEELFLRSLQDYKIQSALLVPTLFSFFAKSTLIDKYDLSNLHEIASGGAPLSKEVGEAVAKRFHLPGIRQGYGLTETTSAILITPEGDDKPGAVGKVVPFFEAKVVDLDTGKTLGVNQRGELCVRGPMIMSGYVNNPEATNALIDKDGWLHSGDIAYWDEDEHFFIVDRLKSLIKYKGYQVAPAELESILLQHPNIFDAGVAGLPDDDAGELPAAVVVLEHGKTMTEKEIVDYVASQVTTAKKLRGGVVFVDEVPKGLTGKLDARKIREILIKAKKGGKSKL

SMILES | AC50 | outcome
Oc1cc2ccccc2c2ccccc12 | 30.1 µM (active) | 
CC(C)(C)c1cc(C(C)(C)C)c(O)c(C(C)(C)C)c1 |  | inactive
CCN(CC)CCNc1ccc(CNC=O)c2sc3ccc(OC)cc3c(=O)c12 |  | inactive
O=c1c(-c2ccc(O)cc2)coc2cc(O)ccc12 | 8.1 µM (active) | 
Cc1oc(-c2ccccc2)nc1CCOc1ccc(C[C@H](Nc2ccccc2C(=O)c2ccccc2)C(=O)O)cc1 |  | inactive
CC1=C(/C=C/C(C)=C/C=C/C(C)=C/C(=O)O)C(C)(C)CCC1 |  | inactive
CC(C)(C)c1ccc(O)c(C(C)(C)C)c1 |  | inactive
Nc1cccc2c(N)cccc12 | 10.6 µM (active) | 
CCC(=C(c1ccc(O)cc1)c1ccc(OCCN(C)C)cc1)c1ccccc1 |  | inactive
CC[C@H](c1ccc(O)cc1)[C@@H](CC)c1ccc(O)cc1 |  | inactive
CCCCCCCCCCCCc1ccccc1S(=O)(=O)O |  | inactive
Oc1cccc(O)c1 | 16.1 µM (active) | 
CCCCCCCCCCCCN1CCCC1=O | 31.1 µM (active) | 
CC#C[C@]1(O)CC[C@H]2[C@@H]3CCC4=CC(=O)CCC4=C3[C@@H](c3ccc(N(C)C)cc3)C[C@@]21C |  | inactive
N#C[C@@H]1CC(F)(F)CN1C(=O)CNC1CC2CCC(C1)N2c1ncccn1 (stereo partly specified) |  | inactive
NC(=O)N(O)[C@@H]1C=C[C@H](Oc2cccc(Oc3ccc(F)cc3)c2)C1 | 16.7 µM (active) | 
O=C(O)c1ccccc1C(c1ccc(O)cc1)c1ccc(O)cc1 | 15.3 µM (active) | 
Cc1cc(C)c(O)c(C)c1 |  | inactive
CCCCCCCCCCCCCC[N+](C)(C)C |  | inactive
CN1CCN(c2ccccc2/C=C2\SCCN(c3ccc(Cl)c(Cl)c3)C2=O)CC1 |  | inactive
c1ccc2cc3c(ccc4ccccc43)cc2c1 | 17.3 µM (active) | 
COc1ccc([N+](=O)[O-])cc1N |  | inactive
CC(C)(C)c1cccc(C(C)(C)C)c1O |  | inactive

System: not listed separately
Test: ACEA_AR_agonist_AUC_viability: ACEA Biosciences xCELLigence Real-Time Cell Analysis on Androgen Receptor Agonism for Viability (AID 2283775);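 as to AC50: viability read 80 hours after compound addition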
Procedure, shortened: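 Read-out is area under the impedance curve at 80 h post-dose in 22Rv1 cells, with DMSO as baseline and signal loss taken as reduced viability. Compounds ran in duplicate from 100 uM final.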

SMILES | outcome | AC50
CCOC(=O)CC(O)(CC(=O)OCC)C(=O)OCC | inactive | 
Oc1cc2ccccc2c2ccccc12 |  | 18.1 µM (active)
CCN(CC)CCNc1ccc(CNC=O)c2sc3ccc(OC)cc3c(=O)c12 |  | 7.1 µM (active)
O=c1c(-c2ccc(O)cc2)coc2cc(O)ccc12 | inactive | 
Cc1oc(-c2ccccc2)nc1CCOc1ccc(C[C@H](Nc2ccccc2C(=O)c2ccccc2)C(=O)O)cc1 |  | 14 µM (active)
CC(C)(C)c1ccc(O)c(C(C)(C)C)c1 |  | 17.4 µM (active)
CCC(=C(c1ccc(O)cc1)c1ccc(OCCN(C)C)cc1)c1ccccc1 |  | 6.23 µM (active)
CC[C@H](c1ccc(O)cc1)[C@@H](CC)c1ccc(O)cc1 |  | 10.7 µM (active)
CCCCCCCCCCCCc1ccccc1S(=O)(=O)O | inactive | 
Cc1ccc(S(=O)(=O)O)c(C)c1 | inactive | 
CCCCCCCCCCCCN1CCCC1=O |  | 50 µM (active)
CC#C[C@]1(O)CC[C@H]2[C@@H]3CCC4=CC(=O)CCC4=C3[C@@H](c3ccc(N(C)C)cc3)C[C@@]21C |  | 28.1 µM (active)
COCC(C)O (stereo unspecified) | inactive | 
CCC(C)(C)C1CCC(O)CC1 (stereo unspecified) | inactive | 
O=C(OCCOCCOC(=O)c1ccccc1)c1ccccc1 | inactive | 
CCCCCCCC(=O)O | inactive | 
CCCOC(=O)c1ccc(O)cc1 | inactive | 
NC(=O)N(O)[C@@H]1C=C[C@H](Oc2cccc(Oc3ccc(F)cc3)c2)C1 |  | 40.8 µM (active)
CCCCC(CC)COC(=O)CCCCC(=O)OCc1ccccc1 (stereo unspecified) | inactive | 
O=C(O)c1ccccc1C(c1ccc(O)cc1)c1ccc(O)cc1 | inactive | 
Cc1cc(C)c(O)c(C)c1 | inactive | 
CCCCC(CC)COC(=O)CCCCC(=O)OCC(CC)CCCC (stereo unspecified) | inactive | 
CCCCCCCCCCCCCC[N+](C)(C)C |  | 4.73 µM (active)
CN1CCN(c2ccccc2/C=C2\SCCN(c3ccc(Cl)c(Cl)c3)C2=O)CC1 |  | 66.3 µM (active)
COCC(C)OCC(C)O (stereo unspecified) | inactive | 
COc1ccc([N+](=O)[O-])cc1N | inactive | 
CC(C)(C)c1cccc(C(C)(C)C)c1O | inactive | 
CCCCOCCO | inactive | 

System: not listed separately
Test: ACEA_AR_antagonist_AUC_viability: ACEA Biosciences xCELLigence Real-Time Cell Analysis on Androgen Receptor Antagonism for Viability (AID 2283776);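 also: area under impedance growth curve at 80 h after dosing as viability; hits lower the growth signal relative to DMSO meaning cytotoxicity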
Procedure, shortened: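 22Rv1 human prostate cancer cells were seeded on electrode plates, monitored overnight, then exposed to eight 1:4 dilutions from 100 uM final. Impedance-based growth kinetics at 80 h gave an AUC viability endpoint normalized to DMSO.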

SMILES | outcome | AC50
CCOC(=O)CC(O)(CC(=O)OCC)C(=O)OCC | inactive | 
Oc1cc2ccccc2c2ccccc12 |  | 10.7 µM (active)
CCN(CC)CCNc1ccc(CNC=O)c2sc3ccc(OC)cc3c(=O)c12 |  | 5.35 µM (active)
O=c1c(-c2ccc(O)cc2)coc2cc(O)ccc12 | inactive | 
Cc1oc(-c2ccccc2)nc1CCOc1ccc(C[C@H](Nc2ccccc2C(=O)c2ccccc2)C(=O)O)cc1 |  | 14.4 µM (active)
CC1=C(/C=C/C(C)=C/C=C/C(C)=C/C(=O)O)C(C)(C)CCC1 |  | 78.6 µM (active)
CC(C)(C)c1ccc(O)c(C(C)(C)C)c1 |  | 21 µM (active)
CCC(=C(c1ccc(O)cc1)c1ccc(OCCN(C)C)cc1)c1ccccc1 |  | 5.79 µM (active)
CC[C@H](c1ccc(O)cc1)[C@@H](CC)c1ccc(O)cc1 |  | 10.1 µM (active)
CCCCCCCCCCCCc1ccccc1S(=O)(=O)O | inactive | 
Oc1cccc(O)c1 | inactive | 
Cc1ccc(S(=O)(=O)O)c(C)c1 | inactive | 
CCCCCCCCCCCCN1CCCC1=O |  | 75.5 µM (active)
CC#C[C@]1(O)CC[C@H]2[C@@H]3CCC4=CC(=O)CCC4=C3[C@@H](c3ccc(N(C)C)cc3)C[C@@]21C |  | 25.2 µM (active)
N#C[C@@H]1CC(F)(F)CN1C(=O)CNC1CC2CCC(C1)N2c1ncccn1 (stereo partly specified) | inactive | 
COCC(C)O (stereo unspecified) | inactive | 
CCC(C)(C)C1CCC(O)CC1 (stereo unspecified) | inactive | 
O=C(OCCOCCOC(=O)c1ccccc1)c1ccccc1 | inactive | 
CCCCCCCC(=O)O | inactive | 
CCCOC(=O)c1ccc(O)cc1 | inactive | 
NC(=O)N(O)[C@@H]1C=C[C@H](Oc2cccc(Oc3ccc(F)cc3)c2)C1 |  | 25 µM (active)
CCCCC(CC)COC(=O)CCCCC(=O)OCc1ccccc1 (stereo unspecified) | inactive | 
O=C(O)c1ccccc1C(c1ccc(O)cc1)c1ccc(O)cc1 | inactive | 
Cc1cc(C)c(O)c(C)c1 | inactive | 
CCCCC(CC)COC(=O)CCCCC(=O)OCC(CC)CCCC (stereo unspecified) | inactive | 
CCCCCCCCCCCCCC[N+](C)(C)C |  | 6.52 µM (active)
CN1CCN(c2ccccc2/C=C2\SCCN(c3ccc(Cl)c(Cl)c3)C2=O)CC1 |  | 66.9 µM (active)
COc1ccc([N+](=O)[O-])cc1N |  | 27.3 µM (active)
CC(C)(C)c1cccc(C(C)(C)C)c1O | inactive | 
CCCCOCCO | inactive | 
